Rows were chosen to be rich in hits. Some 0.78% of all compounds tested hit in one or more screens of this group.
GLS inhibitor: glutaminase GLS (human) inhibition. 0.21% of 410,000 active. GLS enzymatic activity, qHTS titration. O94925. AID 624170. Potency, µM (doses to about 45.5 µM), for inactives: top-dose activity change, negative = inhibition, usual class: inhibitors; note: potency is the fitted concentration of half-maximal effect; % is set by controls: 0 for no effect and ±100 for the full control effect
Target sequence (O94925 whole entry, looked up): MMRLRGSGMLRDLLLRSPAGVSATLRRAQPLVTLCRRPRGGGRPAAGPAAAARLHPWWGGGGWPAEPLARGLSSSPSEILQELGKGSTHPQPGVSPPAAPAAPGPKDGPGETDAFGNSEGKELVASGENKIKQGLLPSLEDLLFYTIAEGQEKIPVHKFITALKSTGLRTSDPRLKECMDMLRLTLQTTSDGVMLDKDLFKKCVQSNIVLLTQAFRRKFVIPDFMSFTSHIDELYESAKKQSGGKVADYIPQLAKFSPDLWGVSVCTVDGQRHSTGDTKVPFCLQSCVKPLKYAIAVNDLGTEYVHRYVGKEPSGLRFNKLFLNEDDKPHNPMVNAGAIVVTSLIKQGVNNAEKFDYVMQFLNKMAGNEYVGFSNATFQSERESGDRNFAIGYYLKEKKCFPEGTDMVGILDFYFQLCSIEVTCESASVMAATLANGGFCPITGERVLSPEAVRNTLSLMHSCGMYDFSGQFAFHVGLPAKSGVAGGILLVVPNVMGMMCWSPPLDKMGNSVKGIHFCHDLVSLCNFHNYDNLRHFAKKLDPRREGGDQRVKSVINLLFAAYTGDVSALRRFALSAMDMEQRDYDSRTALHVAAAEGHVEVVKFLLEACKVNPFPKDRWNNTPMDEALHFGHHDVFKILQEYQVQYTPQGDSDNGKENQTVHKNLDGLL
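Two-point fluorescence kinetic (t0, 30 min RT) for hKGA; glutamate detected via glutamate oxidase–HRP–Amplex Red. Substrate: 1 mM L-glutamine solution; buffer 45 mM KH2PO4, pH 8.2.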
PI4K2A block: inhibitors of human PI4K2A | Q9BTU6 | activity change, negative = inhibition, % at 76.9 µM | AID 1346378 | 0.13% of 420,000 active | purified PI4K2A, ADP-Glo luminescence, 1 h; hits give low values; in the data active = activity change below about -50%; inconclusive = mostly about -30% to -49%;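 note: -100% = wells without enzyme as full effect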
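In this quantitative HTS, ADP production by PI4K2A was quantified luminescently after 1 h at ambient temperature; 100 microM adenosine served as plate-quality control.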
CCT chaperon mod: cytosolic chaperonin activity modulation | AID 651819 | activity change, % (test concentration not listed), hits read low | 0.3% of 360,000 active | purified chaperonin ATPase assay, HTRF ADP detection, 30 min; in the data active = activity change below about -30%; note: % is set by controls: 0 for no effect and ±100 for the full control effect
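We incubate TRiC, 40 or 20 nM final, with library compounds at 76 uM and 10 uM ATP for 30 min at 37 °C. ADP formed is detected with Transcreener HTRF reagents after 30 min at room temperature.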
PINK1 expr mod: modulators of PINK1 expression; PINK1 immunofluorescence, high-content cytometry, 24 h; Potency, µM (titrated, usually from 76.6 µM), for inactives: top-dose activation (PINK1 increase), hits mostly activators; 0.2% of 410,000 active; AID 624263; active = well fitted activation curve with a large enough effect; inconclusive = small, poorly fitted or top-dose-only effect; cell line not stated here; note: potency is the fitted concentration of half-maximal effect; % of control where 0% means no effect; nearly all actives have a fitted effect of over 65% in size
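Measures PINK1 amount and localization on or inside mitochondria by immunofluorescence. Stable cells get compounds at 5 concentrations for 24 hours before fixation and staining; CCCP controls included.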
Tb PGK inh: blocks T. brucei phosphoglycerate kinase; Potency, µM (doses to about 57.5 µM), for inactives: at the top dose activity change, negative = inhibition, actives largely listed as inhibitors; PGK/GAPDH coupled, Kinase-Glo luminescence, 60 min; P07378; 0.043% of 380,000 active; note: potency is the fitted concentration of half-maximal effect; % is set by controls: 0 for no effect and ±100 for the full control effect; nearly all actives have a fitted effect of over 60% in size
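Recombinant glycosomal PGK reaction used 1,3-bisphosphoglycerate generated in-well by GAPDH (100nM final) in 100mM TEA pH 7.6, 5mM MgCl2, 0.01% Tween-20. After 60 minutes at room temperature, ATP was read by Kinase-Glo Plus luminescence end-point.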
* hit, by the source's call; ! = not confirmed by another sample; [ ] = dose if it differs, or a comment. Unless noted, calls come from the whole dose curve; as a rule, active = well fitted curve in the direction sought with a large enough effect; inconclusive = small, poorly fitted or top-dose-only effect, or another doubt; inactive = no such curve, though single readings can be large; an effect the other way counts as inactive or inconclusive.

`O=C(Nc1cccc([N+](=O)[O-])c1)c1cc2ccccc2cc1O` gave GLS inhibitor 1%, PI4K2A block -7, CCT chaperon mod -1, PINK1 expr mod 2.5µM* and Tb PGK inh -19%.
`CCC1CN(CCNC(=O)c2cc3ccccc3oc2=O)Cc2cc(OC)ccc2O1` (centres undefined) gave PINK1 expr mod 0%.
`CCOc1ccc(OCC(=O)Nc2nccs2)cc1` gave GLS inhibitor -7%, PI4K2A block -86*, CCT chaperon mod 1, PINK1 expr mod -1% and Tb PGK inh inconclusive.
For Cc1ccn2c(Nc3ccc4c(c3)OCO4)c(-c3ccccn3)nc2c1 the results were GLS inhibitor 11µM*, PI4K2A block -3, CCT chaperon mod -6, PINK1 expr mod 40µM* and Tb PGK inh 10%.
Cc1coc2ccccc2c1=O was read as PI4K2A block 1.
COc1ccc(C2=NNC(=Nc3cc(S(=O)(=O)N(C)C)ccc3C)SC2)c(OC)c1 was read as GLS inhibitor 0%, PI4K2A block -3, CCT chaperon mod -2, PINK1 expr mod 2.8µM* and Tb PGK inh inactive.
O=C(NCc1nnc2n1CCN(Cc1ccc(C(F)(F)F)cc1)CC2)c1ccccn1 was read as PINK1 expr mod 0%.
Screening O=c1c2ccccc2sn1-c1ccc(S(=O)(=O)N2CCCC2)cc1 returned GLS inhibitor inconclusive, PI4K2A block -2, CCT chaperon mod 0, PINK1 expr mod 2%[38.3 µM] and Tb PGK inh -3%.
CC(=O)CC/C=C(\C)CC/C=C(/C)CC/C=C(\C)CCC=C(C)C was read as GLS inhibitor 0%.
For COc1cc2c(cc1NC(=O)COc1ccccc1OC)oc1ccccc12 the results were GLS inhibitor 2%, PI4K2A block 4, CCT chaperon mod -1, PINK1 expr mod 14µM* and Tb PGK inh inactive.
Screening COc1ccc(C(=O)CC(=O)c2ccccc2)cc1 returned GLS inhibitor 5%, PI4K2A block -1, CCT chaperon mod 0, PINK1 expr mod 1% and Tb PGK inh -1%.
For COc1cccc(CN2CCCC(c3nc(C)ncc3-c3ccc(F)cc3)C2)c1OC (centres undefined) the results were PINK1 expr mod 0%.
For CCN1/C(=C/C(C)=C/c2sc3ccccc3[n+]2CC)Sc2ccccc21 the results were GLS inhibitor inconclusive, PI4K2A block -51*!, CCT chaperon mod 0, PINK1 expr mod 5% and Tb PGK inh inconclusive.
Screening CCOc1ccc(/C=N/OCC(=O)Nc2cc(S(=O)(=O)N3CCOCC3)ccc2OC)cc1 returned GLS inhibitor -1%, PI4K2A block 2, CCT chaperon mod -84*, PINK1 expr mod 1% and Tb PGK inh -6%.
Cc1ccc(Nc2c(-c3ccccn3)nc3cc(C)ccn23)cc1 was read as GLS inhibitor inconclusive, PI4K2A block -4, CCT chaperon mod 1, PINK1 expr mod inconclusive and Tb PGK inh 5%.
For Cc1ccccc1NC(=O)Cc1nc(COC(=O)CSc2ccccc2)cs1 the results were GLS inhibitor 15%, PI4K2A block -3, CCT chaperon mod 2, PINK1 expr mod 2% and Tb PGK inh 6%.
`CS(=O)(=O)N(CC(=O)NCCSC1CCCCC1)c1ccccc1` gave GLS inhibitor 1%, PI4K2A block -1, CCT chaperon mod -33*, PINK1 expr mod -1% and Tb PGK inh inactive.
Screening CCCN(CCC)c1ccc(/C=C/c2sc3ccccc3[n+]2CCCCI)cc1 returned PINK1 expr mod 14µM*.
Clc1ccc(/C=N/Nc2ncnc3nc[nH]c23)cc1 was read as GLS inhibitor 0%, PI4K2A block -11, CCT chaperon mod 0, PINK1 expr mod 3% and Tb PGK inh -5%.
